# Screens from PubChem.
# KinaseGlo FLuc = Counterscreen for Luciferase (Kinase-Glo TM) Inhibition | Potency, µM (highest dose often 38.3 µM), most hits filed as inhibitors | Luciferin 4-monooxygenase (Photuris pensylvanica), Q27757 | hit rate 0.28% among 200,000 | Kinase-Glo luciferase, ATP luminescence, 8 min; active = well fitted inhibition curve with a large enough effect; inconclusive = small, poorly fitted or top-dose-only effect; note: nearly all actives have a fitted effect of over 60% in size
#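 Light output from Kinase-Glo luciferase with luciferin and 10 uM ATP in 50 mM imidazole pH 7.2, KCl, MgCl2, Tween 20, BSA; compound pin-delivered, 8-min ambient incubation, then luminescence read.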
# HPGD inh = qHTS Assay for Inhibitors of HPGD (15-Hydroxyprostaglandin Dehydrogenase). 15-hydroxyprostaglandin dehydrogenase [NAD(+)] (Homo sapiens), P15428. purified HPGD, NADH fluorescence kinetic, PGE2 substrate. Potency, µM, most hits filed as inhibitors. hit rate 4.3% among 150,000. AID 894, 2007
#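 20 nM HPGD preincubated 15 min at room temperature with compound in 50 mM Tris-HCl pH 8, 0.01% Tween 20. Started with 1 mM NAD+ and 30 uM prostaglandin E2; NADH fluorescence (360/450 nm) read 5 times over 30-s intervals, last minus first.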
# LMNA splice mod = qHTS Assay for Modulators of Lamin A Splicing; hit rate 0.01% among 200,000; AID 1487, 2009; HeLa LMNA splicing GFP/RFP minigene ratio, 48 h; Potency, µM (highest dose often 46.1 µM), most hits filed as inhibitors; active = well fitted inhibition curve with a large enough effect in the signal ratio, with a control signal flat, not every such curve was filed as active; inconclusive = small, poorly fitted or top-dose-only effect, or effect the other way, or a change in a side signal; the % refers to the signal ratio
#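 S3 HeLa cells stably expressing lamin A-EGFP splicing minigene plus DsRed2, 600 cells/well, 48 h compound exposure at 37C. Laser-scanning cytometry; analysed as GFP (500-530 nm)/RFP (575-640 nm) total intensity ratio; 0.5% DMSO vehicle.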
# PNC assembly inh = High Content Assay for Compounds that inhibit the Assembly of the Perinucleolar Compartment. activity change (PNC), negative = inhibition, % at 10 µM. hit rate 3.1% among 140,000. PC3M PTB-GFP, PNC prevalence imaging, 16 h; active compounds read low;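 active = readout at or below -70, meaning at least 70% loss of cells showing the perinucleolar compartment, a nuclear body marking cancer cells; inconclusive = readout between -30 and a set limit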
#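 Compounds are pinned in duplicate onto adhered PC3M cells stably expressing GFP-tagged PTB and incubated 16 h at 37 C. Cells are then fixed, nuclei stained with Hoechst, and PNC-positive cells counted.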
# ALDH1A1 block = qHTS Assay for Inhibitors of Aldehyde Dehydrogenase 1 (ALDH1A1); Aldehyde dehydrogenase 1A1 (Homo sapiens), P00352; Purified ALDH1A1, NADH fluorescence, propionaldehyde substrate; Potency, µM (titrated, usually from 75.3 µM), hits mostly inhibitors; hit rate 7.3% among 220,000; AID 1030, 2008
# Target sequence (P00352 whole entry, looked up): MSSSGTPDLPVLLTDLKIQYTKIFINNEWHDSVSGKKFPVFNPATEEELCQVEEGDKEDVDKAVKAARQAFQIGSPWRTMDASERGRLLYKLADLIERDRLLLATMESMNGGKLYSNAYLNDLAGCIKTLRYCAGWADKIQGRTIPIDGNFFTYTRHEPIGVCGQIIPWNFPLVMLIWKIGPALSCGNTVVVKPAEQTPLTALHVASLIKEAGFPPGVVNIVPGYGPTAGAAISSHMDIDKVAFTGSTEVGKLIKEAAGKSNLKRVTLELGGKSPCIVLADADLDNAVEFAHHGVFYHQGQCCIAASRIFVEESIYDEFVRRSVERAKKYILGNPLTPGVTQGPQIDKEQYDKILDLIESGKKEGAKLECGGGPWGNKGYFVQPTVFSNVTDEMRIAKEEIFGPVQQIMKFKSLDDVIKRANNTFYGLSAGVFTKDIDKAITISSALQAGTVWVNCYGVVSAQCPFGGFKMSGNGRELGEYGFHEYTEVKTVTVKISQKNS
# A number is an active result; - = inactive; ? = inconclusive; . = no result shown; [ ] = dose if it differs, or a comment. A selection: hits, their analogues and other compounds. The true share with any hit is near 10%. Unless noted, calls come from the whole dose curve; as a rule, active = well fitted inhibition curve with a large enough effect (not every such curve was filed as active); inconclusive = small, poorly fitted or top-dose-only effect, or another doubt; inactive = no such curve, though single readings can be large or run the other way.
SMILES,KinaseGlo FLuc,HPGD inh,LMNA splice mod,PNC assembly inh,ALDH1A1 block
CN(CC(=O)NC1CCCCCCC1)S(=O)(=O)c1cccc2cccnc12,-,-,-,?,-
CC(NC(=O)c1ccc(Br)o1)c1ccccc1 (stereo not drawn),-,.,?,.,?
COc1ccc(NC(=S)NC(NC(=O)c2ccc(Cl)cc2Cl)C(Cl)(Cl)Cl)c([N+](=O)[O-])c1 (stereo not drawn),-,-,?,-,22µM
O=S(=O)(c1cccs1)N1CN(Cc2ccc(Cl)cc2)c2nc3ccccc3nc21,-,-,-,-,-
COc1ccc(OCc2nnc(SCC(=O)N3c4ccccc4Sc4ccc(Cl)cc43)o2)cc1,-,-,-,-,?
COc1ccc(CNC(=O)Cc2csc3nc(-c4ccc(C)cc4)cn23)cc1,.,.,-,.,.
COc1ccc(NC(=O)C(OC)c2ccccc2)cc1Cl (stereo not drawn),-,-,?,?,13µM
COc1ccc(OC)c(S(=O)(=O)Nc2ccc(O)c(Sc3ncn[nH]3)c2)c1,-,22.4µM,?,-,-
Cc1ccc(NC(=S)NNC(=S)Nc2ccc(C)cc2C)cc1,-,.,.,.,0.45µM
COc1ccc(C(C)=O)cc1CSc1nc2cc(Cl)ccc2o1,-,-,?,-,25µM
Cc1nc(NCc2ccccc2)c2nc(-c3ccccc3)n(CCN3CCCC3)c2n1,-,?,.,.,?
O=C(NCc1ccco1)c1ccc(N2CCCC2=O)cc1,-,25µM,?,-,-
COc1cccc(Cn2c(=O)c(-c3cn(C)c4ccccc34)nc3cncnc32)c1,.,.,?,.,-
COC(=O)c1c(NC(=O)c2ccccc2)sc(C(N)=O)c1C,-,.,?,.,?
CCC(C(=O)Nc1cc(C)nn1-c1nc(C)cc(C)n1)c1ccccc1 (stereo not drawn),-,-,-,-,?
COC(=O)[C@]1(C)CCC[C@]2(C)c3ccc(C(C)C)cc3C(=O)CC12 (stereo partly drawn),-,-,-,.,?
CC(C)CNC(=S)NNC(=O)c1csc2c1CCC(C)C2 (stereo not drawn),-,-,?,?,-
O=C(CCCc1nc2ccccc2s1)NCc1ccccc1,-,14µM,-,-,-
CCOC(=O)c1[nH]c(C)c(CCC(=O)N2CCN(c3ccc(OC)cc3)CC2)c1C,.,.,-,.,.
O=C(Cc1ccccc1F)Nc1nc(-c2cccs2)cs1,-,-,?,-,-
Cc1ccccc1C(=O)/C=C1\NC(=O)CS1,-,15.8µM,?,-,25.1µM
Cc1cc(C(=O)NC(CC(C)C)C(=O)O)cc(C)c1[N+](=O)[O-] (stereo not drawn),-,-,-,-,7.08µM
O=C(N/N=C\c1ccc(Oc2ccccc2)cc1)c1csnn1,-,.,-,.,-
O=C(CSc1nnc(-c2ccccc2Br)o1)N1CCc2ccccc2C1,-,25µM,-,-,?
COc1ccc(N/C=C2/Sc3ccccc3NC2=O)cc1,-,.,.,.,4µM
SMILES,KinaseGlo FLuc,HPGD inh,LMNA splice mod,PNC assembly inh,ALDH1A1 block
C=CCn1c(SCC(=O)Nc2cccc3ccccc23)nnc1-c1cnccn1,-,-,-,-,-
C=CC(=O)OCCCCCCOC(=O)C=C,.,-,.,.,2µM
N#C/C(=C\c1ccc([N+](=O)[O-])cc1)c1nc(C2CC2)cs1,-,-,-,-,-
CN(Cc1ccco1)c1ncncc1-c1ccccc1C(F)(F)F,.,.,-,.,-
COc1ccc(-c2cn3c(n2)sc2cc(C(=O)Nc4c(C)cccc4C)ccc23)cc1,.,.,-,.,.
C/C(=N/NC(=O)CSc1nc2ccccc2s1)c1ccncc1,.,.,.,.,20µM
CN(C)Cc1nc2ccccc2c(=O)n1Cc1nc(-c2cc3ccccc3o2)cs1,-,-,?,-,-
